High-throughput results (PubChem)
Sampled rows, rich in hits. Any-hit rate of the full collection: about 19%.
DT40 TDP1 no CPT: qHTS for Inhibitors of human tyrosyl-DNA phosphodiesterase 1 (TDP1): qHTS in cells in absence of CPT; DT40 Tdp1-/- hTDP1 cells, no CPT, ATP luminescence, 48 h; 15% of 420,000 active; Potency, µM (series often up to 46.2 µM), for inactives: top-dose activity change, negative = growth inhibition, hits mostly inhibitors; AID 686978, 2013; also: potency is read from the fitted curve at half-maximal effect; % is scaled to controls: 0 for no effect and ±100 for the full control effect; nearly all actives have a fitted effect of over 55% in size
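Luminescent ATP content (CellTiter-Glo) served as the growth readout. Knockout chicken DT40 cells expressing human TDP1 were exposed to compounds without camptothecin for a minimum 48 hr at 37 °C.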
DT40 TDP1 CPT: growth inhibition of DT40 Tdp1-/-;hTDP1 cells with camptothecin (screen for TDP1 inhibitors) | 12% of 420,000 active | chicken DT40 Tdp1-/-;hTDP1 cells + 20 nM CPT, ATP luminescence, 48 h | AID 686979 | Potency, µM (highest dose often 46.2 µM), for the others: top-dose activity change, negative = growth inhibition, actives largely listed as inhibitors; also: potency is read from the fitted curve at half-maximal effect; % is scaled to controls: 0 for no effect and ±100 for the full control effect; nearly all actives have a fitted effect of over 55% in size
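Cell growth measured by CellTiter-Glo luminescence after a minimum 48 h, 37 C compound exposure with 20 nM CPT in Tdp1-knockout DT40 cells stably expressing hTDP1, seeded 400/well; qHTS titration format.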
IL-1B inflam inh: inflammasome signaling inhibition, IL-1 beta readout. 4.7% of 360,000 active. AID 743279. activity change, % at 57.5 µM. THP-1 LPS/ATP IL-1B secretion, AlphaLISA, 16 h; hits give low values; in the data active = activity change below about -50%; inconclusive = mostly about -30% to -49%; also: % is scaled to controls: 0 for no effect and ±100 for the full control effect
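Secreted IL-1B measured by AlphaLISA bead assay after 16 h compound exposure of THP-1 cells; compounds (final up to 57.5 uM) added 1 h before LPS (250 ng/mL) and ATP (1.25 mM) stimulation; lower signal means less secretion.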
ASM inhibitor: blocks human secretory acid sphingomyelinase; 0.006% of 340,000 active; placental ASM, HMU-PC fluorogenic substrate, 60 min; Potency, µM (series often up to 57.5 µM), for the others: top-dose activity change, negative = inhibition, actives largely listed as inhibitors; P17405; also: potency is read from the fitted curve at half-maximal effect
Target sequence (P17405 47-631 limits assumed): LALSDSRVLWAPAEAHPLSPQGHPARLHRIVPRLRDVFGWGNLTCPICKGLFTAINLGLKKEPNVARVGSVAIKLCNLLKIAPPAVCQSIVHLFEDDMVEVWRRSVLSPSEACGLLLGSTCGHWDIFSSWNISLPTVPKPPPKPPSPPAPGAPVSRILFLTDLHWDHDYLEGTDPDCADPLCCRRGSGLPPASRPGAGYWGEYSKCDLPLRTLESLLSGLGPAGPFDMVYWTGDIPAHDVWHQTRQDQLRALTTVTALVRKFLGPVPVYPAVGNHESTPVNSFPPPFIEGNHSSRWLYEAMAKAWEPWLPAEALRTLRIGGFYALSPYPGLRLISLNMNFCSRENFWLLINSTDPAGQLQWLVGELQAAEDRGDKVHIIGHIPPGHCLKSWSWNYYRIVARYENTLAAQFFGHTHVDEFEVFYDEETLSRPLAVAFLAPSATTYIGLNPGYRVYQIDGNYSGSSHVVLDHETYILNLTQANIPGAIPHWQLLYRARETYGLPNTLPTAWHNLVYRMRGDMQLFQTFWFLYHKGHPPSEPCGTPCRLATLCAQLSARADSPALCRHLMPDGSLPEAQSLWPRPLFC
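qHTS format. ASM enzyme prepared from human placenta hydrolyses the fluorogenic substrate HMU-PC0 (9 uM final) over 60 min at 37 °C after a 10 min compound preincubation.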
HepG2 tox: kills HepG2 cells in TGF-b inhibitor counter-screen. HepG2 CAGA-GFP viability, ATP luminescence, 18 h. Potency, µM (top dose mostly 46.1 µM), inactives show top-dose activity change, negative = cytotoxicity, usual class: cytotoxic. 0.76% of 410,000 active; also: potency is read from the fitted curve at half-maximal effect
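HepG2 CAGA-GFP cells (1000/well, DMEM with 1% FBS) received compound, then TGF-beta at 500 pg/mL final, and were incubated 18 hours at 37 degrees C. Viability was read by CellTiter-Glo luminescence. Media-only wells were set as complete cell-killing and DMSO as no toxicity.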
TGFb SMAD3 inh: inhibitors of TGF-b signaling; HepG2 CAGA-GFP TGF-b/SMAD3 reporter, GFP fluorescence, 18 h; TGF-beta stimulated, 500 pg/mL final; Potency, µM (series often up to 46.1 µM), without a hit: at the highest dose activity, negative = inhibition, hits mostly inhibitors; 1.2% of 410,000 active; also: potency is read from the fitted curve at half-maximal effect; % is scaled to controls: 0 for no effect and ±100 for the full control effect; nearly all actives have a fitted effect of over 65% in size
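Smad-responsive CAGA-GFP expression was quantified in HEPG2 cells exposed to compounds and 500 pg/mL final TGF-beta for 18 h at 37 degrees C; unstimulated wells defined full inhibition.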
* marks the source's active call; other numbers are inactive results; i = inactive; u = inconclusive; x = not tested or not shown; [ ] = another dose, or the depositor's remark. Unless noted, calls follow the shape of the dose curve; as a rule, active = well fitted curve in the direction sought with a large enough effect; inconclusive = small, poorly fitted or top-dose-only effect, or another doubt; inactive = no such curve, though single readings can be large; an effect the other way counts as inactive or inconclusive.

SMILES	DT40 TDP1 no CPT	DT40 TDP1 CPT	IL-1B inflam inh	ASM inhibitor	HepG2 tox	TGFb SMAD3 inh
COC(=O)c1ccc(NC(=O)N(c2ccccc2)c2ccccc2)cc1	u	-3%	-4	-1%	2%	-1%
CC(C)N(Cc1nc(-c2ccccc2)no1)C(=O)C(Cl)(Cl)Cl	-28%	3%	u	-3%	-17%	-6%
CCOC(=O)/C=C1\CN(Cc2ccc(OC)cc2)S(=O)(=O)c2ccc(C(F)(F)F)cc21	11µM*	13µM*	x	x	-31%	u
CCC(C(=O)NCCc1ccc(SC)cc1)n1nc(C)c2sc3ccccc3c2c1=O (configuration not stated)	23µM*	u	x	x	-1%	-30%
NC(=O)COC(=O)c1c2c(nc3ccccc13)CCC2	-9%	2%	25	20%	-14%	-15%
COc1ccccc1NC(=O)C(C)OC(=O)C1CCN(S(=O)(=O)c2ccccc2C(F)(F)F)CC1 (configuration not stated)	4%	-14%	23	-3%	-6%	1%
CCn1c(SCc2nc(-c3ccc(Cl)cc3)no2)nnc1-c1ccco1	21µM*	u	u	-5%	-22%	4%
O=C(N/N=C/c1c[nH]c2ccccc12)c1cc(-c2cccc3ccccc23)n[nH]1	u	u	-52*	-12%	-24%	u
O=C(CSc1nnc(-c2ccccc2)o1)c1ccc2c(c1)OCCO2	u	16µM*	20	4%	11%	-11%
CCCOC(=O)c1ccc(NC(=O)C2CC(=O)N(c3ccc(C)cc3)C2)cc1 (configuration not stated)	x	x	x	x	-2%	1%
CCOc1ccccc1NC(=O)c1ccc(C(=O)Nc2ccccc2OCC)nc1	-10%	u	20	15%	-2%	4%
O=C(Sc1ccc(Cl)cc1)c1ccccn1	16µM*	16µM*	-83*	-1%	-31%	-8%
O=C(c1cc2n(n1)C(C(F)(F)F)CC(c1ccc(F)cc1)N2)N1CCCC1 (configuration not stated)	u	-25%	-7	-2%	-12%	-20%
CCOC(=O)c1c(C)sc2c1N(C(=O)CN(CC)CC)c1cc(Cl)ccc1S2	u	18µM*	-20	4%	-14%	u
Cc1cc(C)n(-c2nc(SCC(=O)Nc3nccs3)c3c4c(sc3n2)COC(C)(C)C4)n1	23µM*	u	0	0%	-3%	u
Cc1ccc2c(c1)C(c1ccccc1)C(=O)O2 (configuration not stated)	1%	17%	1	6%	-9%	-19%
N#Cc1ccccc1NC(=O)C1SC(=Nc2ccccc2)C(C(=O)Nc2ccc(Cl)cc2)=C1N (configuration not stated)	21µM*	16µM*	-84*	-15%	-97%	u
Cc1ccc(S(=O)(=O)c2nc(S(C)(=O)=O)sc2N2CCC(O)CC2)cc1	8%	-30%	-13	-2%	4%	2%
O=C(C[n+]1csc2ccccc21)c1ccc(I)cc1	11µM*	u	x	x	-3%	-2%
Cc1ccccc1OCC(=O)NCC(=O)OCC(=O)c1ccc([N+](=O)[O-])cc1	11µM*	26µM*	u	3%	-2%	0%
CC(NC(=O)c1c(O)c2ccccc2n(C)c1=O)c1ccccc1 (configuration not stated)	18µM*	23µM*	28	-3%	-3%	9%
CC(C)(C)NC(=O)COC(=O)c1ccccc1OCC(=O)Nc1ccc(Br)cc1	-27%	-3%	3	-5%	-25%	-16%
CN1CCN(C(=O)/C(=C/c2ccc([N+](=O)[O-])cc2)NC(=O)c2ccccc2)CC1	7%	14%	13	-2%	-3%	4%
Cc1cnc(C(=O)OCC(=O)N(Cc2ccccc2)C(C)C)cn1	-11%	25%	-14	0%	11%	12%
O=C(c1cccnc1)C1CCCN(Cc2ccc3c(c2)CN(C(=O)c2cccs2)CCO3)C1 (configuration not stated)	u	-7%[9.04 µM]	x	x	x	x
SMILES	DT40 TDP1 no CPT	DT40 TDP1 CPT	IL-1B inflam inh	ASM inhibitor	HepG2 tox	TGFb SMAD3 inh
Cc1[nH]c(=S)[nH]c(=O)c1CCOc1ccccc1	u	-28%	2	1%	-27%	-6%
O=C(N/N=C/c1cn(Cc2cccc(F)c2)c2ccccc12)c1cc(O)cc(O)c1	-16%	-17%	21	u	-12%	u
CCc1nc(NCc2cccnc2)c2oc3ccccc3c2n1	u	-25%	22	6%	-31%	13%
O=C(Nc1ccccc1N1CCCCC1)c1ccc(-c2cc(Cl)ccc2Cl)o1	-6%	-2%	11	7%	-1%	3%
CS(=O)(=O)Nc1cccc(NC(=O)c2ccc(-n3ccnc3)c3ccoc23)c1	15µM*	13µM*	-28	x	-25%	-7%
Cc1cc(Nc2cccc(Cl)c2)nc(-c2ccccc2O)n1	u	29µM*	u	u	-59%	u
COc1cccc(CNC(=O)CNC(=S)N(Cc2ccccc2)Cc2ccccc2F)c1	u	u	u	-1%	-23%	u
CC(C)(C)OC(=O)[C@H](Cc1ccccc1)NC(=O)c1nc[nH]c1C(=O)N1CCN(C(=O)OC(C)(C)C)CC1	-26%	u	-5	3%	-23%	7%
O=C1CN(C(=O)c2ccc(Br)o2)C(c2ccccc2)c2cc(Cl)ccc2N1 (configuration not stated)	u	15µM*	-19	-15%	-39%	u
CC(C(=O)NC1C=CS(=O)(=O)C1)N1C(=O)/C(=C/c2cccc(Cl)c2)SC1=S (configuration not stated)	-16%	16µM*	-68*	u	-15%	-18%
O=C(NC1CCCCC1)C(c1ccc(C(F)(F)F)cc1)n1c(=O)c(-c2cc3ccccc3[nH]2)nc2ccccc21 (configuration not stated)	u	15µM*	70	x	x	x
O=C(CCN1CCCO1)N1CCCC(Nc2cccc(F)c2)C1 (configuration not stated)	0%	15%	-5	x	-3%	-2%
Clc1ccc(Nc2nc(Nc3ccc(Cl)cc3)nc(N3CCOCC3)n2)cc1	u	u	x	x	-13%	11%
CC(=O)c1cccc(NS(=O)(=O)c2ccc3c(c2)N(C(C)=O)CCO3)c1	21µM*	u	31	-1%	-15%	-1%
CC(C)(C)c1ccc(C(=O)NCC(c2cccnc2)N2CCc3ccccc3C2)cc1 (configuration not stated)	1.8µM*	2.3µM*	x	x	-60%	u
O=C(NCC1CCCO1)C1CC1(c1ccccc1)c1ccccc1 (configuration not stated)	u	u	0	6%	-15%	0%
CC1CC(C)CN(Cc2nc(N)nc(Nc3ccc4ccccc4c3)n2)C1 (configuration not stated)	21µM*	23µM*	u	-3%	-58%	u
CN(C)c1cc[n+](CC(=O)Nc2c(Cl)cc(Cl)cc2Cl)cc1	6.5µM*	7.3µM*	-26	1%	-59%	u
CCNC(=O)NC(=O)CSc1nnc(-c2c[nH]c3ccccc23)o1	u	u	8	-1%	-24%	-7%
